Data reported in publication PMC7862700, “An all-to-all approach to the identification of sequence-specific readers for epigenetic DNA modifications on cytosine”.

Key:
Experiment in all cases: DAPPL (digital affinity profiling via proximity ligation, sequencing); 10 mM Tris-HCl pH 7.5, 50 mM NaCl, 1 mM DTT, 4% glycerol, room temperature, 30 min; GST-TFs on glutathione beads, 16-mer random dsDNA library, 0.1% formaldehyde crosslink after washing; high values mean tight binding
Conditions in all cases: protein: recombinant; tags: N-terminal GST; dsDNA, one strand shown
[1] = target: T1, FLI1 (Homo sapiens, UniProt Q01543 1-452)
T1 sequence: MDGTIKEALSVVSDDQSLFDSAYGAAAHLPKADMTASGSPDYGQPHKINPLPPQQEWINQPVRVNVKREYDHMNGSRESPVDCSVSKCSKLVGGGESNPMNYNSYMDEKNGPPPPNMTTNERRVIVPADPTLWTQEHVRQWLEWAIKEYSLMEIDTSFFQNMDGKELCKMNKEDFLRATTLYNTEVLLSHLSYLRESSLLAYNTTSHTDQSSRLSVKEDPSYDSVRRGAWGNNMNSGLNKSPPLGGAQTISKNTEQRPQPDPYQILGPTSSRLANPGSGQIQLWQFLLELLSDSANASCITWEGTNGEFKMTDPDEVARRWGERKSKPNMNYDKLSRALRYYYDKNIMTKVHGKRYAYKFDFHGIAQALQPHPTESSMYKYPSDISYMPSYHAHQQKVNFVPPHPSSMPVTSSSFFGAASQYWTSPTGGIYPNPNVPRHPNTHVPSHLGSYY
Summary of the method: (§1)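 Sequencing on an Illumina NextSeq500 followed washing, crosslinking with 0.1% formaldehyde, proximity ligation (BsaI/T4 ligase, 1 h, 37 °C) and PCR amplification of pools that had been incubated for 30 min at room temperature with 200 nmole of a random double-stranded 16-mer DNA library in Tris/NaCl/DTT/glycerol buffer. Each pool held DNA-barcoded human transcription factors, expressed in yeast as GST fusions and captured on glutathione beads, plus a tag-only sample. Binding signal is a hexamer's read frequency for a factor divided by its frequency in the tag-only sample.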

[2] = target: T2, ELK1 (Homo sapiens, UniProt P19419 1-428)
T2 sequence: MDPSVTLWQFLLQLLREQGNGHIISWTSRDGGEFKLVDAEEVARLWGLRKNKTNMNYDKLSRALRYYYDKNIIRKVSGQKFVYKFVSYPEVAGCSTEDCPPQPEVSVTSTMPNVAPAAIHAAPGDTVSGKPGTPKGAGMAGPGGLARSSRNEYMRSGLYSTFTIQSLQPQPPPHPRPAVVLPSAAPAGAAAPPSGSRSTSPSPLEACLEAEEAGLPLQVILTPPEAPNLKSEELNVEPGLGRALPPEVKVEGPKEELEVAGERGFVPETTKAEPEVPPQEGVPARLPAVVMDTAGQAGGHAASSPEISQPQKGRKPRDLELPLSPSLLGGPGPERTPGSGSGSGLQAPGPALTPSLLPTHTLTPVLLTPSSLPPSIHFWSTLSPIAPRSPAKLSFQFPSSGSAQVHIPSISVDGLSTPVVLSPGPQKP
Summary of the method: as §1

[3] = target: T3, GABPA (Homo sapiens, UniProt Q06546 1-454)
T3 sequence: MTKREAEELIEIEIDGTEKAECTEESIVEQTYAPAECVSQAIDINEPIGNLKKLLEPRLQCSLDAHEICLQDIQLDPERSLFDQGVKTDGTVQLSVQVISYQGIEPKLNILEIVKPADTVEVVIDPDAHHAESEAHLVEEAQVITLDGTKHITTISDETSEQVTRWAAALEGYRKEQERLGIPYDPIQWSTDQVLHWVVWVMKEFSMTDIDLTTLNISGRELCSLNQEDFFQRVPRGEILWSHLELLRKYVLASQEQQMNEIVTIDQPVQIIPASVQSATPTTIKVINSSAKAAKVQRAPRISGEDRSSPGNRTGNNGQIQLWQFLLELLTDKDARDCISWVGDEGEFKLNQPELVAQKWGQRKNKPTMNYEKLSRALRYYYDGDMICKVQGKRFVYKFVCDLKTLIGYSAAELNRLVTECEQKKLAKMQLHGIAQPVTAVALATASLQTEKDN
Summary of the method: as §1

[4] = target: T4, ERG (Homo sapiens, UniProt P11308 1-479)
T4 sequence: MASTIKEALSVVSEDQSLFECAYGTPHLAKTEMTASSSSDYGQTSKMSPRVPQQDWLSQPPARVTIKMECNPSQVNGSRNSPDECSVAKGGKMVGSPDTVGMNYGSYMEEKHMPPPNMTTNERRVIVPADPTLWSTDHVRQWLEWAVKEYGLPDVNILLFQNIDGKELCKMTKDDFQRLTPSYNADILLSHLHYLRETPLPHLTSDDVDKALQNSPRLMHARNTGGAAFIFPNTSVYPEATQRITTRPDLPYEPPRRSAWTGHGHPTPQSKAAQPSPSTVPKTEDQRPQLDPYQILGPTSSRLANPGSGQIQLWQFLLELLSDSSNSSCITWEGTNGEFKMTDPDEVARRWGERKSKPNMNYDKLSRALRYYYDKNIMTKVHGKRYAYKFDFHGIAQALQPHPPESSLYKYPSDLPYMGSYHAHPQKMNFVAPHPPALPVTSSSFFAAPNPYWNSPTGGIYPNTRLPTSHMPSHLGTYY
Summary of the method: as §1

[5] = target: ELF1 (Homo sapiens, UniProt P32519 1-619)
Summary of the method: as §1

[6] = target: T5, EHF (Homo sapiens, UniProt Q9NZC4 1-300)
T5 sequence: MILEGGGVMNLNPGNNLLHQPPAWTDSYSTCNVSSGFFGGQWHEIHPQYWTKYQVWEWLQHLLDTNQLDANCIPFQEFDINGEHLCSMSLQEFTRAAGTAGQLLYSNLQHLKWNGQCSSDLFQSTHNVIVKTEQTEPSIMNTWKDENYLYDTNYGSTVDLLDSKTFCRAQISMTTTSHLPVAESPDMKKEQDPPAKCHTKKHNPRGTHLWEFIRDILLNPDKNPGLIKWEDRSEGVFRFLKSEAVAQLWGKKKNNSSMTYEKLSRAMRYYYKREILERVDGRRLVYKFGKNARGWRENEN
Summary of the method: as §1

[7] = target: SPI1 (Homo sapiens, UniProt P17947 1-270)
Summary of the method: as §1

[8] = target: SPIB (Homo sapiens, UniProt Q01892 1-262)
Summary of the method: as §1

[9] = target: T6, ELK3 (Homo sapiens, UniProt P41970 1-407)
T6 sequence: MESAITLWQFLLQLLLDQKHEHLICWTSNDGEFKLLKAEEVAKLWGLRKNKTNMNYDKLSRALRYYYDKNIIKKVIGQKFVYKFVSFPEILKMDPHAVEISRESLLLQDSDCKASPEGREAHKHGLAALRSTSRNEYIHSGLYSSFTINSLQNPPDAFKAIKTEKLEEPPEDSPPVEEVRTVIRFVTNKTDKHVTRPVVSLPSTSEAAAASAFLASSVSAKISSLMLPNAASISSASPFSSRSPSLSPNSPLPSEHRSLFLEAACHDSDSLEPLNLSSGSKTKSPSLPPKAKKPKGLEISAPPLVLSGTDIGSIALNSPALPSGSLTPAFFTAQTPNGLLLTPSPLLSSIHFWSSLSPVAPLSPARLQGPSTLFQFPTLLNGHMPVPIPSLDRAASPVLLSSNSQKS
Summary of the method: as §1

ELF1, sequence (P32519 whole entry): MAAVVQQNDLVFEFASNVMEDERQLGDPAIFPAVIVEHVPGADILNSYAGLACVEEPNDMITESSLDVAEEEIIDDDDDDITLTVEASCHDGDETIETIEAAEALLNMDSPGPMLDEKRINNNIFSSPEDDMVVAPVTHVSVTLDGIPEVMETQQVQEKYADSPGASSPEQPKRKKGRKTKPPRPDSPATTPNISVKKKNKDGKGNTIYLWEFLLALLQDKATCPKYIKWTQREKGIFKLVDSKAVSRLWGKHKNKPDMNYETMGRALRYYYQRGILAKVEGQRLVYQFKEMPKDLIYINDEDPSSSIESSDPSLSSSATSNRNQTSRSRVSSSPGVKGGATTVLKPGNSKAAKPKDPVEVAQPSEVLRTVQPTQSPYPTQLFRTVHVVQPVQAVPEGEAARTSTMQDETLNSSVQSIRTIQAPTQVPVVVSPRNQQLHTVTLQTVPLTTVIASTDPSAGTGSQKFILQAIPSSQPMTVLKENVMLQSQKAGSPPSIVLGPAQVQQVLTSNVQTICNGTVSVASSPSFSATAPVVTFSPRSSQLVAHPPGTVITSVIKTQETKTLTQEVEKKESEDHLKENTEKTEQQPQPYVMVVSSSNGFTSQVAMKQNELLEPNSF
SPIB, sequence (Q01892 whole entry): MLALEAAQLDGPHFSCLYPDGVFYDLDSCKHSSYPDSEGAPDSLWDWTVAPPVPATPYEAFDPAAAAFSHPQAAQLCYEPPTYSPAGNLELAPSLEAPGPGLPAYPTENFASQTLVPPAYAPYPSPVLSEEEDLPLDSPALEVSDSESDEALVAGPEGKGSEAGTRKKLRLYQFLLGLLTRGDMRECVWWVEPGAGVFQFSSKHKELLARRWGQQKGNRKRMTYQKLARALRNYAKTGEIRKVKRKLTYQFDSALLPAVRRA

Sequence	binding signal [1]	binding signal [2]	binding signal [3]	binding signal [4]	binding signal [5]	binding signal [6]	binding signal [7]	binding signal [8]	binding signal [9]
ATCGAC	1.13 fold enrichment (6-mer frequency, TF over GST control)	1.11 fold enrichment (6-mer frequency, TF over GST control)	1.17 fold enrichment (6-mer frequency, TF over GST control)	1.1 fold enrichment (6-mer frequency, TF over GST control)	1.24 fold enrichment (6-mer frequency, TF over GST control)	1.12 fold enrichment (6-mer frequency, TF over GST control)	1.15 fold enrichment (6-mer frequency, TF over GST control)	1.11 fold enrichment (6-mer frequency, TF over GST control)	1.27 fold enrichment (6-mer frequency, TF over GST control)
GCTGAT	1.11 fold enrichment (6-mer frequency, TF over GST control)	1.1 fold enrichment (6-mer frequency, TF over GST control)	1.18 fold enrichment (6-mer frequency, TF over GST control)	1.1 fold enrichment (6-mer frequency, TF over GST control)	1.22 fold enrichment (6-mer frequency, TF over GST control)	1.33 fold enrichment (6-mer frequency, TF over GST control)	1.08 fold enrichment (6-mer frequency, TF over GST control)	1.11 fold enrichment (6-mer frequency, TF over GST control)	1.33 fold enrichment (6-mer frequency, TF over GST control)
CTCTGG	1.31 fold enrichment (6-mer frequency, TF over GST control)	1.5 fold enrichment (6-mer frequency, TF over GST control)	1.3 fold enrichment (6-mer frequency, TF over GST control)	1.28 fold enrichment (6-mer frequency, TF over GST control)	1.34 fold enrichment (6-mer frequency, TF over GST control)	1.35 fold enrichment (6-mer frequency, TF over GST control)	1.4 fold enrichment (6-mer frequency, TF over GST control)	1.12 fold enrichment (6-mer frequency, TF over GST control)	1.48 fold enrichment (6-mer frequency, TF over GST control)
AAAATG	1.17 fold enrichment (6-mer frequency, TF over GST control)	1.15 fold enrichment (6-mer frequency, TF over GST control)	1.16 fold enrichment (6-mer frequency, TF over GST control)	1.2 fold enrichment (6-mer frequency, TF over GST control)	1.15 fold enrichment (6-mer frequency, TF over GST control)	1.21 fold enrichment (6-mer frequency, TF over GST control)	1.37 fold enrichment (6-mer frequency, TF over GST control)	1.26 fold enrichment (6-mer frequency, TF over GST control)	1.18 fold enrichment (6-mer frequency, TF over GST control)
ATGACT	1.5 fold enrichment (6-mer frequency, TF over GST control)	1.42 fold enrichment (6-mer frequency, TF over GST control)	1.39 fold enrichment (6-mer frequency, TF over GST control)	1.44 fold enrichment (6-mer frequency, TF over GST control)	1.42 fold enrichment (6-mer frequency, TF over GST control)	1.35 fold enrichment (6-mer frequency, TF over GST control)	1.51 fold enrichment (6-mer frequency, TF over GST control)	1.52 fold enrichment (6-mer frequency, TF over GST control)	1.33 fold enrichment (6-mer frequency, TF over GST control)
CTGCTT	1.69 fold enrichment (6-mer frequency, TF over GST control)	1.57 fold enrichment (6-mer frequency, TF over GST control)	1.59 fold enrichment (6-mer frequency, TF over GST control)	1.6 fold enrichment (6-mer frequency, TF over GST control)	1.65 fold enrichment (6-mer frequency, TF over GST control)	1.88 fold enrichment (6-mer frequency, TF over GST control)	1.75 fold enrichment (6-mer frequency, TF over GST control)	1.54 fold enrichment (6-mer frequency, TF over GST control)	1.58 fold enrichment (6-mer frequency, TF over GST control)
TCATTC	1.27 fold enrichment (6-mer frequency, TF over GST control)	1.22 fold enrichment (6-mer frequency, TF over GST control)	1.26 fold enrichment (6-mer frequency, TF over GST control)	1.27 fold enrichment (6-mer frequency, TF over GST control)	1.28 fold enrichment (6-mer frequency, TF over GST control)	1.17 fold enrichment (6-mer frequency, TF over GST control)	1.24 fold enrichment (6-mer frequency, TF over GST control)	1.19 fold enrichment (6-mer frequency, TF over GST control)	1.28 fold enrichment (6-mer frequency, TF over GST control)
